# In PubChem BioAssay (NCATS):
# Records with an inconclusive call do not appear. Entries that show only a call come without a potency. Activity calls are given as the source filed them. Unless noted, the call rests on the fitted dose curve; in most records, active means well fitted curve in the direction sought with a large enough effect; inconclusive means small, poorly fitted or top-dose-only effect, or another doubt; inactive means no such curve, though single readings can be large; an effect the other way counts as inactive or inconclusive.
# How the values were obtained:
# [1] = AP1 Signaling Pathway (AID 357; active means well fitted curve in either direction with a large enough effect, not every such curve was filed as active); conditions: ME-180 AP-1-bla reporter, EGF-induced, beta-lactamase ratio, 5 h; at 7.69 µM (top of the series) unless noted
# Method in brief: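 AP-1-bla ME-180 cells with beta-lactamase reporter under AP-1 response element, stimulated with EC50 EGF; compounds titrated, 5 hours at 37 degrees Celsius. CCF4 read at 460/530 nm ratio; positive and negative modulators judged by AC50.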
# [2] = biological target: Cytochrome P450 1A2 (Homo sapiens) (UniProt P05177); assay: p450-cyp1a2 (AID 410; calls by dose curve; further: potency means the concentration at half of the fitted maximal effect)
# Cytochrome P450 1A2 (Homo sapiens), sequence (P05177 whole entry, looked up): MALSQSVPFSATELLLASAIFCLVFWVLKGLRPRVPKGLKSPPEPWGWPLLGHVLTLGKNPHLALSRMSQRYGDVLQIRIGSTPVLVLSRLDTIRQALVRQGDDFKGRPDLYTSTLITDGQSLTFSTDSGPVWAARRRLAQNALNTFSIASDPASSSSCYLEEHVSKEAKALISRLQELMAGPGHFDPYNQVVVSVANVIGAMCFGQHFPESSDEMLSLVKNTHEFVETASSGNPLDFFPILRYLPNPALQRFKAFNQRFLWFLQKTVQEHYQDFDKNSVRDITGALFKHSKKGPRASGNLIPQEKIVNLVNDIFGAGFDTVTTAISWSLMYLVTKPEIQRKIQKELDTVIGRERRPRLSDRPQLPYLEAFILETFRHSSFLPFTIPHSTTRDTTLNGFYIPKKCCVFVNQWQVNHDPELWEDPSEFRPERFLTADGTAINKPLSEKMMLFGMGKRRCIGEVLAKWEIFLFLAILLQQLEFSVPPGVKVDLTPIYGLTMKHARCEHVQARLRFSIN
# Method in brief: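 Human CYP1A2 (20nM) demethylated Luciferin-ME at its Km (100uM) in 100mM KPO4. After 10 min compound preincubation, NADPH regeneration ran the reaction 60 min at room temperature. Luciferin was read by luminescence, normalized to 57 uM furafylline.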
# [3] = NFAT Signaling Pathway (AID 444; active means well fitted curve in either direction with a large enough effect, not every such curve was filed as active;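 further: carbachol stimulus at about its EC50 of 1 µM final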); conditions: Jurkat NFAT-bla M1, carbachol, beta-lactamase ratio, 5 h; at 7.69 µM (top of the series) unless noted
# Method in brief: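 Jurkat cells carrying an NFAT-driven β-lactamase reporter and co-transfected muscarinic M1 receptor were treated with compound plus carbachol (1 uM final, an EC50 level) for 5 h at 37 °C. CCF4 loading followed for 1 h at RT; 460/530 nm ratio gave %activity.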
# [4] = Stat Signaling Pathway (AID 446; active means well fitted curve in either direction with a large enough effect, not every such curve was filed as active;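 further: ME-180 cervical cancer cells given 40 pM IL-6 alongside compound; SIE-controlled beta-lactamase reporter measured as 460/530 nm FRET emission ratio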); conditions: ME-180 (cervical carcinoma) SIE beta-lactamase reporter, IL-6 stimulated, 5 h; at 7.69 µM (top of the series) unless noted
# Method in brief: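 IL-6/STAT signaling read in ME-180 cells via an SIE beta-lactamase reporter. Stimulus was 40 pM IL-6 (its AC50) for 5 hrs, so both activation and inhibition register.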
# [5] = biological target: Glucocorticoid receptor (Homo sapiens) (UniProt P04150); assay: GR-GFP Redistribution (AID 450;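 active means compounds whose dose series gives a full or clear partial fitted curve of increased nuclear translocation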; further: potency means the concentration at half of the fitted maximal effect); conditions: U2OS GR-GFP nuclear translocation, laser cytometry, 2 h
# Glucocorticoid receptor (Homo sapiens), sequence (P04150 whole entry, looked up, the tested form may be a part): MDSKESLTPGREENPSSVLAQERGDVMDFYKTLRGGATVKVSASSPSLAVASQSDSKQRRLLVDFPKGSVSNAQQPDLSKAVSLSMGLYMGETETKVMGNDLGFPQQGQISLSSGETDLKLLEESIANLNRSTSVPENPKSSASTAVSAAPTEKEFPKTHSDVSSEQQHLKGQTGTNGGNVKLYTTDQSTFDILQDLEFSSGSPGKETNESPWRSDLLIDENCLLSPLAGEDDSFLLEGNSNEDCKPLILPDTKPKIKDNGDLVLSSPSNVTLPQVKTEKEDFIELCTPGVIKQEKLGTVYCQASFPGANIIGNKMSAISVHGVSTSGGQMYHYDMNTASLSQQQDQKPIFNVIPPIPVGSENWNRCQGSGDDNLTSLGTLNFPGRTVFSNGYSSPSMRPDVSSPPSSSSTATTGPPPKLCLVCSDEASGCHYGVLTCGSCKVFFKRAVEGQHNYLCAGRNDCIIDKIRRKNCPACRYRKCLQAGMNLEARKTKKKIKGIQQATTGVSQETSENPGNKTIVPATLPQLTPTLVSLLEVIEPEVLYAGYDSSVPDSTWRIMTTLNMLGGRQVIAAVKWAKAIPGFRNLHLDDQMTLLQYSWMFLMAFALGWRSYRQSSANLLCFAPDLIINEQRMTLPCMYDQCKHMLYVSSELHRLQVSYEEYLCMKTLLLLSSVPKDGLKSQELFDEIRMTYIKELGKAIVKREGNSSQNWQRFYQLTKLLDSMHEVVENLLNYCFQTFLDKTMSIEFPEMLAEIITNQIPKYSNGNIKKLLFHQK
# [6] = biological target: Glucocorticoid receptor (Homo sapiens) (UniProt P04150); assay: GR-EFC Redistribution (AID 451; calls by dose curve; further: potency means the concentration at half of the fitted maximal effect); conditions: CHO-K1 GR-EFC translocation, beta-gal luminescence, 2 h
# Method in brief: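 CHO-K1 cells stably expressing nuclear-localized β-gal enzyme acceptor and GR fused C-terminally to the enzyme donor fragment; ligand-driven nuclear translocation restores β-gal by complementation. Compounds titrated up to 46 uM final, 2 h at 37 °C; luminescence read.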
# [7] = biological target: 3',5'-cyclic-AMP phosphodiesterase 4B (Homo sapiens) (UniProt Q07343); assay: qHTS Assay for Inhibitors of PDE-IV (AID 607; active means well fitted activation curve with a large enough effect in the main read-out, with a control signal flat, not every such curve was filed as active; further: potency means the concentration at half of the fitted maximal effect)
# 3',5'-cyclic-AMP phosphodiesterase 4B (Homo sapiens), sequence (Q07343 whole entry, looked up): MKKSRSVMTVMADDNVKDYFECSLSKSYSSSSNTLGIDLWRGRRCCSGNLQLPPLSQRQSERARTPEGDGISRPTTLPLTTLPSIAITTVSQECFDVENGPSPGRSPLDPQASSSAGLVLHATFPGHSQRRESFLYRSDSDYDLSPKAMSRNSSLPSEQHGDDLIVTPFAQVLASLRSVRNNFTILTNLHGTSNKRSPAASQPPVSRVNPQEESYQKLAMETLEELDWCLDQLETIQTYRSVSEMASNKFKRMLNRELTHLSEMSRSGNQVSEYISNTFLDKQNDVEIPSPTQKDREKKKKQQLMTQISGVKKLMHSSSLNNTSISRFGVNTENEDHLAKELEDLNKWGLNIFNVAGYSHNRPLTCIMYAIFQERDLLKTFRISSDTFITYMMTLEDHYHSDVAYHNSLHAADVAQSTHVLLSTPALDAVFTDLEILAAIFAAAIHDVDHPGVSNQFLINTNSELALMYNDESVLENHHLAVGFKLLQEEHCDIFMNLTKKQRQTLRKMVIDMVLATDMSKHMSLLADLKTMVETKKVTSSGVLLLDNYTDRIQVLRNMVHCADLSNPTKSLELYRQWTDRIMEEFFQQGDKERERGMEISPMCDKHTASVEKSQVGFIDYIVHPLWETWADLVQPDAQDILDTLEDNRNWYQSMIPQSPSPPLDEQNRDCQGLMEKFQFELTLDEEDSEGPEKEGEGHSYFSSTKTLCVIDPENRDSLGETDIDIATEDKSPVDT
# Method in brief: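 Live HEK293 cells with a modified cyclic nucleotide-gated (CNG) channel report intracellular cAMP via membrane-potential dye fluorescence (ex 535/em 590 nm). Endogenous PDE-IV was targeted. Compounds were tested at up to 22.9 uM final; RO 20-1724 100 uM served as control.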
# [8] = biological target: Guanine nucleotide-binding protein G(i) subunit alpha-1 (Homo sapiens) (UniProt P63096); assay: qHTS Assay for Inhibitors of RGS12 GoLoco Motif Activity (Green Fluorophore) (AID 879);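 further: negative values mean loss of peptide binding seen as reduced polarization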
# Guanine nucleotide-binding protein G(i) subunit alpha-1 (Homo sapiens), sequence (P63096 whole entry, looked up): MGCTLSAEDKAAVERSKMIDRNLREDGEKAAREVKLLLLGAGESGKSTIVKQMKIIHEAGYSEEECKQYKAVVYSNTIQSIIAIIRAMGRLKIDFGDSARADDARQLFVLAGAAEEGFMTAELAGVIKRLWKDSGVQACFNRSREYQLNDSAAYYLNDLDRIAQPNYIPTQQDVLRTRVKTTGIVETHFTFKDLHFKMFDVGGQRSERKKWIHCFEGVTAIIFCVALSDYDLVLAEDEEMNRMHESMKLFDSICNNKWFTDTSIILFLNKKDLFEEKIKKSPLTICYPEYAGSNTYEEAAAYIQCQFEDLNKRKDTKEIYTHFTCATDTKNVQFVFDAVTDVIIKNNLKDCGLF
# Method in brief: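 Fluorescence polarization assay: 50 nM Gαi1 with 10 nM FITC-labeled RGS12 GoLoco peptide in 10 mM Tris pH 7.5, 150 mM NaCl, 0.1 mM GDP, 0.05% NP40, 10 min at room temperature with compound.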
# [9] = biological target: Pyruvate kinase PKM (Homo sapiens) (UniProt P14618); assay: qHTS Assay for Activators of Human Muscle Pyruvate Kinase (AID 954; active means well fitted curve in the direction sought with a large enough effect, not every such curve was filed as active)
# Method in brief: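 Enzyme was run at intermediate activity so both inhibitors and activators could be detected. ATP formed from ADP and PEP by 0.1 nM human PKM2 during a 1 h room-temperature incubation was quantified by coupled luciferase luminescence.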
# [10] = biological target: alpha-glucosidase (Oryza sativa, rice) (UniProt Q653V4); assay: Counterscreen for Glucocerebrosidase Inhibitors: qHTS Assay for Rice alpha-Glucosidase at pH 5.0 (AID 997)
# Method in brief: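 Rice alpha-glucosidase (4 nM final) with 400 uM 4-methylumbelliferyl-alpha-D-glucopyranoside in citrate buffer pH 5.0, 20 min at room temperature, stopped at pH 10; fluorescence 365/440 nm, compounds 0.7 nM–77 uM, AC50 from Hill fits.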
# [11] = biological target: RecQ-like DNA helicase BLM (Homo sapiens) (UniProt P54132); assay: qHTS Validation Assay for Inhibitors of Bloom's syndrome helicase (BLM) (AID 2364); further: potency means the concentration at half of the fitted maximal effect
# RecQ-like DNA helicase BLM (Homo sapiens), sequence (P54132 whole entry, looked up): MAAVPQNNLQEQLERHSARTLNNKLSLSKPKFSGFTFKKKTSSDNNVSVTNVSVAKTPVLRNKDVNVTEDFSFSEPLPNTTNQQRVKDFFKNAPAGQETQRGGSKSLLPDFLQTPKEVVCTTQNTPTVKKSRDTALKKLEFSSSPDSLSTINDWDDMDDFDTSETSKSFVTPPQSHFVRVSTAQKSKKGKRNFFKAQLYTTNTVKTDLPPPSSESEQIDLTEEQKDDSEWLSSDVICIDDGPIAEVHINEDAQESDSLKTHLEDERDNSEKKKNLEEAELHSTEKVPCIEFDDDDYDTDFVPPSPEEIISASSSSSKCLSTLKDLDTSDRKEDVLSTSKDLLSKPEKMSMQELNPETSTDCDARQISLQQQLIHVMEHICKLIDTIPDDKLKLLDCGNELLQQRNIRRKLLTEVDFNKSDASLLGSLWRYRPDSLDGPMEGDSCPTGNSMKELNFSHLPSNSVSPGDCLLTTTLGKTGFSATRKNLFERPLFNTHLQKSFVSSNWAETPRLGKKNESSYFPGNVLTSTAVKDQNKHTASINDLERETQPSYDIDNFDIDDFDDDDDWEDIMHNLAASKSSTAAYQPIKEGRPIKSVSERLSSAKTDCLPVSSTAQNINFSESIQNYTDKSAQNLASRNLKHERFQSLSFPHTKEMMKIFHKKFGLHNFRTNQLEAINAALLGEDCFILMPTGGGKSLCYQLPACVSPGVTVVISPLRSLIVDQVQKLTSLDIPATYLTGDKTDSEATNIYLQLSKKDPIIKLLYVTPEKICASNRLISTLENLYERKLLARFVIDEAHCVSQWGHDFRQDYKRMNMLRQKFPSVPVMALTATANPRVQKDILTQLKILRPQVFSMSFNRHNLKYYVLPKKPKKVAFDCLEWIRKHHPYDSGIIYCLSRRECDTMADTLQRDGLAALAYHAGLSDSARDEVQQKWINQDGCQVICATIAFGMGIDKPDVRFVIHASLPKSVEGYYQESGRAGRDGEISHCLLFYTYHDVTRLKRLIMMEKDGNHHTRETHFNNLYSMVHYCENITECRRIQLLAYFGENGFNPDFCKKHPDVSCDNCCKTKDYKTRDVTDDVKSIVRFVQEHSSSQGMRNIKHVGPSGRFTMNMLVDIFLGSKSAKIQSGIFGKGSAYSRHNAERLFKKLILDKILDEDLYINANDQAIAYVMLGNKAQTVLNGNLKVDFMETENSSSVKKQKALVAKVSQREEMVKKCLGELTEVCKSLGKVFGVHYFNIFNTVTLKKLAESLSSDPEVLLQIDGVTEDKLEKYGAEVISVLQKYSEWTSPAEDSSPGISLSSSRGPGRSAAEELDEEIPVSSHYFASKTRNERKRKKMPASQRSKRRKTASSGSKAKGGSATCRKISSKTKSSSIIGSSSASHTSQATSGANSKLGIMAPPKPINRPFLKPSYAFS
# Method in brief: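 BLM 50 nM in 25 mM Tris-HCl pH 8.0, 5 mM NaCl, 2 mM MgCl2, 1 mM DTT, 0.01% Tween-20, 2.5 ug/ml poly(dI-dC); 15 min cpd preinc, RT. Start: 200 nM forked DNA + 2 mM ATP (final). TAMRA read, 2 reads 2 h apart.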
# [12] = biological target: M-phase phosphoprotein 8 (Homo sapiens) (UniProt Q99549); assay: qHTS Validation Assay for Inhibitors for MPP8 Chromodomain Interactions with Methylated Histone Tails (AID 488949);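 further: AlphaScreen signal from MPP8 chromodomain bound to biotinylated H3K9me3 peptide; top concentration of the series differs between compounds; nearly all actives have a fitted effect of over 55% in size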
# M-phase phosphoprotein 8 (Homo sapiens), sequence (Q99549 whole entry, looked up): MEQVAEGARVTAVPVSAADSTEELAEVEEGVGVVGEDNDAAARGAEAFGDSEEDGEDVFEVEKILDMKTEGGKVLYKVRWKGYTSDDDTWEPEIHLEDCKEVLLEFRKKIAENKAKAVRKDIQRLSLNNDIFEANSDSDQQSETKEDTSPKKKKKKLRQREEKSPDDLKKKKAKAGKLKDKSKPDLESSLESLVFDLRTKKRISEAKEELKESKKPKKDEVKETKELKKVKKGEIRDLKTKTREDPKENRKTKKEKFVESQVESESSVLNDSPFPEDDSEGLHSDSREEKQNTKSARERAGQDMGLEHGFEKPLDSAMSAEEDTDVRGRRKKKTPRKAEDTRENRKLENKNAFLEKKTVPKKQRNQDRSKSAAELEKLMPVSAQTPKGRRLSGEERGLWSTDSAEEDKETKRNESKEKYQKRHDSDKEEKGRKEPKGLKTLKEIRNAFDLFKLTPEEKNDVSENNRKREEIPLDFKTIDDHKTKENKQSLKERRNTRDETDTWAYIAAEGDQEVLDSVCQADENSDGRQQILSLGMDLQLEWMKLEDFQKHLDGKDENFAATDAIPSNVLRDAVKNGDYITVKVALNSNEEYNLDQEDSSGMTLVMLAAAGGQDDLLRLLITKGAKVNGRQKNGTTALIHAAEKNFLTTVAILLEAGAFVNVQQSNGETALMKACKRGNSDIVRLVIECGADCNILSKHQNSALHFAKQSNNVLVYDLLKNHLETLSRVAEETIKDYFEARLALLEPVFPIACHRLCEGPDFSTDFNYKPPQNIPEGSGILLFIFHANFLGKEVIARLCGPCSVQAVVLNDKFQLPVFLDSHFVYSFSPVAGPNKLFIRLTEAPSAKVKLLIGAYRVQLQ
# Method in brief: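 Disruption of the preformed MPP8–trimethyl-H3K9 peptide complex (both 50 nM, 30 min, RT) is measured after 30 min compound exposure, using AlphaScreen proximity beads; aurintricarboxylic acid titration serves as plate control.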
# [13] = qHTS Assay for Modulators of Human Peripheral Myelin Protein 22 (PMP22) Expression/Activity (AID 1967; active means well fitted curve in the direction sought with a large enough effect in the signal ratio; the % refers to the signal ratio)
# Method in brief: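 Quantitative HTS in a mouse Schwann cell line expressing dual click beetle luciferases: Pmp22 promoter (green) and control EF-alpha promoter (red). After 24h treatment, corrected green/red signal ratio gave %Activity relative to untreated cells.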
# [14] = qHTS for differential inhibitors of proliferation of Plasmodium falciparum line 7G8 (AID 1815);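 further: parasite growth measured after three days of incubation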; further: potency means the concentration at half of the fitted maximal effect
# [15] = biological target: Ferritin light chain (Equus caballus) (UniProt P02791); assay: qHTS Validation Assay for Identification of Novel General Anesthetics (AID 2323)
# Ferritin light chain (Equus caballus), sequence (P02791 2-175 limits assumed): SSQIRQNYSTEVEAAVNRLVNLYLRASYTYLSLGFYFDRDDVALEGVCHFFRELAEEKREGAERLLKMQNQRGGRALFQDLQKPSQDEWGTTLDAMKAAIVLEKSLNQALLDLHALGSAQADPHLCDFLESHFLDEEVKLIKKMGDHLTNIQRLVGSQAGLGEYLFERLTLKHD
# Method in brief: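 Apoferritin from horse spleen (10 uM) was mixed with 1-aminoanthracene at 50% saturation in PBS, then compounds were added. After 10 min at room temperature, fluorescence was read (ex 380 nm, em 535 nm) and normalized to free-probe and complex controls.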
# [16] = qHTS for differential inhibitors of proliferation of Plasmodium falciparum line W2 (AID 1883); conditions: Potency: Plasmodium falciparum W2 proliferation inhibition;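 further: parasites grown with compound for 72 h before lysis and staining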; further: potency means the concentration at half of the fitted maximal effect
# [17] = qHTS Assay for Lipid Storage Modulators (AID 1519; calls by dose curve); conditions: Drosophila S3 cells, BODIPY lipid droplet/cell ratio, laser cytometry, cells loaded with oleic acid; for activity change, negative = inhibition: at 57.5 µM (top of the series)
# Method in brief: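 Cells seeded at 5,000 per well were treated with compounds over a concentration series and loaded with oleic acid (400 uM, as added). Lipid droplet fluorescence (488 nm excitation, 500-530 nm channel) was read by laser-scanning cytometry and normalized to 20 uM Triacsin C.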
# [18] = qHTS profiling for inhibitors of Plasmodium falciparum proliferation (AID 504749); further: potency means the concentration at half of the fitted maximal effect; on all read-outs here: nearly all actives have a fitted effect of over 60% in size; conditions: P. falciparum in erythrocytes, SYBR Green DNA, 72 h; for activity, negative = inhibition: at 28.7 µM (top of the series)
# Method in brief: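 P. falciparum-infected erythrocytes (0.3% parasitemia, 2.5% hematocrit final) were exposed to compounds for 72 h at 37 C in 5% CO2, then lysed with SYBR Green buffer overnight at room temperature; parasite DNA fluorescence was normalized to artemisinin and DMSO controls.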
# [19] = measured here: cell count channel max response
# [20] = measured here: lipid channel max response
smiles,measurement,setting,value
CCn1c(=O)c2[nH]c(-c3ccccc3)nc2n(CC)c1=O,"activity change, negative = inhibition",[1],-2.19% [at 38 µM] (inactive)
same,Potency,[2],1 µM (active)
same,"activity change, negative = inhibition",[3],15.8% [at 38 µM] (inactive)
same,"activity, negative = inhibition",[4],6.25% [at 38 µM] (inactive)
same,Potency,[5],> 46 µM (inactive)
same,Potency,[6],> 46 µM (inactive)
same,Potency,[7],2 µM (active)
same,outcome,[8],inactive
same,outcome,[9],inactive
same,outcome,[10],inactive
same,Potency,[11],inactive
same,Potency,[12],inactive
CC(=O)NCCc1ccc(O)c(O)c1,"activity change, negative = inhibition",[1],-4.94% [at 38 µM] (inactive)
same,Potency,[2],inactive
same,"activity change, negative = inhibition",[3],11.3% [at 38 µM] (inactive)
same,"activity, negative = inhibition",[4],5.1% [at 38 µM] (inactive)
same,Potency,[5],> 46 µM (inactive)
same,Potency,[6],> 46 µM (inactive)
same,Potency,[7],inactive
same,outcome,[8],inactive
same,outcome,[9],inactive
same,outcome,[10],inactive
same,outcome,[13],inactive
Nc1ncnc2c1ncn2[C@@H]1O[C@H](CO)[C@H](O)[C@H]1O,Potency,[14],inactive
same,outcome,[13],inactive
same,outcome,[15],inactive
same,Potency,[11],inactive
NC(=S)c1ccc[n+]([C@@H]2O[C@@H](COP(=O)([O-])OP(=O)(O)OC[C@H]3O[C@@H](n4cnc5c(N)ncnc54)[C@H](OP(=O)(O)O)[C@H]3O)C(O)C2O)c1 (stereo partly specified),Potency,[14],inactive
same,Potency,[16],inactive
same,outcome,[13],inactive
Cc1ccccc1N1CCN(S(=O)(=O)C[C@]23CCC(CC2NC(=O)[C@@H](N)CCS(C)(=O)=O)C3(C)C)CC1 (stereo partly specified),"activity change, negative = inhibition",[17],0.353% (inactive)
same,max response,[17]; [19],-14.5%
same,max response,[17]; [20],-10.9%
same,Potency,[16],12.6 µM (active)
same,outcome,[15],inactive
CC(N)=NCCCC(N)C(=O)O (stereo unspecified),Potency,[14],inactive
same,Potency,[16],inactive
same,outcome,[13],inactive
same,Potency,[11],inactive
NC(=S)NCCCC(N)C(=O)O (stereo unspecified),Potency,[14],inactive
same,Potency,[16],inactive
Nc1ncnc2c1ncn2[C@@H]1O[C@H](C(=O)NC2CC2)[C@H](O)[C@H]1O,Potency,[14],inactive
same,outcome,[13],inactive
CN1C2CC(OC(=O)C(CO)c3ccccc3)CC1C1OC12 (stereo unspecified),Potency,[14],inactive
same,outcome,[13],inactive
CC(C)C[C@H]1C(=O)N2CCCC2[C@]2(O)O[C@](NC(=O)[C@@H]3C=C4c5cccc6[nH]c(Br)c(c56)C[C@H]4N(C)C3)(C(C)C)C(=O)N12 (stereo partly specified),Potency,[12],inactive
same,Potency,[18]; parasite line A,11.2 µM (active)
same,Potency,[18]; parasite line B,5.62 µM (active)
NCCCCNS(=O)(=O)c1cccc2c(Cl)cccc12,"activity change, negative = inhibition",[1],-2.83% [at 38 µM] (inactive)
same,Potency,[2],15.8 µM (active)
same,"activity change, negative = inhibition",[3],-12.9% [at 38 µM] (inactive)
same,"activity, negative = inhibition",[4],3.48% [at 38 µM] (inactive)
same,Potency,[5],> 46 µM (inactive)
same,Potency,[6],> 46 µM (inactive)
same,Potency,[7],inactive
same,outcome,[8],inactive
same,outcome,[9],inactive
same,outcome,[10],inactive
same,Potency,[14],8.91 µM (active)
same,Potency,[16],11.2 µM (active)
same,outcome,[15],inactive
same,Potency,[11],inactive
O=[N+]([O-])c1ccc(CSc2ncnc3c2ncn3[C@@H]2O[C@H](CO)[C@H](O)[C@H]2O)cc1,outcome,[13],inactive
C[C@H](Cc1ccccc1)Nc1ncnc2c1ncn2[C@@H]1O[C@H](CO)[C@H](O)[C@H]1O,Potency,[14],inactive
same,Potency,[11],inactive
same,Potency,[12],inactive
CSc1nc(N)c2ncn([C@@H]3O[C@H](COP(=O)(O)OP(=O)(O)OP(=O)(O)O)[C@H](O)[C@H]3O)c2n1,Potency,[16],12.6 µM (active)
OC[C@H]1O[C@@H](n2cnc3c(Nc4ccccc4)ncnc32)[C@H](O)[C@H]1O,Potency,[14],inactive
same,Potency,[16],inactive
same,outcome,[15],inactive
same,Potency,[11],inactive
same,Potency,[12],inactive
Nc1nc2c(nc(Br)n2C2O[C@H]3COP(=O)(O)O[C@@H]3C2O)c(=O)[nH]1 (stereo partly specified),Potency,[16],6.31 µM (active)
N.N.N.N.N.N.N.N.N.N.N.N.N.N.O.O.[Cl-].[Cl-].[Cl-].[Cl-].[Cl-].[Cl-].[Ru].[Ru].[Ru],"activity change, negative = inhibition",[17],3.46% (inactive)
same,max response,[17]; [19],40.4%
same,max response,[17]; [20],45.1%
same,Potency,[11],12.6 µM (active)
CCSC(N)=Nc1ccc(C(F)(F)F)cc1,"activity change, negative = inhibition",[1],-5.3% [at 38 µM] (inactive)
same,Potency,[2],2.51 µM (active)
same,"activity change, negative = inhibition",[3],0.554% [at 38 µM] (inactive)
same,"activity, negative = inhibition",[4],13.4% [at 38 µM] (inactive)
same,Potency,[5],> 46 µM (inactive)
same,Potency,[6],> 46 µM (inactive)
same,Potency,[7],inactive
same,outcome,[8],inactive
same,outcome,[9],inactive
same,outcome,[10],inactive
same,Potency,[14],inactive
same,outcome,[13],inactive
same,Potency,[12],inactive
COc1ccc(CCNC[C@@H](O)c2ccc(O)cc2)cc1OC,Potency,[14],inactive
same,outcome,[13],inactive
same,Potency,[11],inactive
same,"activity, negative = inhibition",[18]; parasite line A,10.4% (inactive)
same,"activity, negative = inhibition",[18]; parasite line B,8.86% (inactive)
CC(O)[C@@H](O)[C@H]1CNc2nc(N)[nH]c(=O)c2N1 (stereo partly specified),Potency,[14],inactive
same,Potency,[16],inactive
CCCCC#Cc1nc(N)c2ncn([C@@H]3O[C@H](C(=O)NCC)[C@@H](O)[C@H]3O)c2n1,Potency,[14],7.94 µM (active)
same,Potency,[16],11.2 µM (active)
same,outcome,[15],inactive
same,Potency,[11],inactive
CN1C2CCC1CC(NC(=O)c1nn(C)c3ccccc13)C2 (stereo unspecified),outcome,[13],inactive
same,Potency,[11],inactive
CCCCCCCCCCCCCCC/C=C/[C@@H](O)[C@H](NC(=O)CCCCCCCCCCCCC)OC (tested in a mixture with another compound),Potency,[14],inactive
same,Potency,[16],inactive
same,outcome,[13],inactive
NC(=NCCC[C@H](N)C(=O)O)NO,"activity change, negative = inhibition",[1],-0.154% [at 38 µM] (inactive)
same,Potency,[2],inactive
same,"activity change, negative = inhibition",[3],10.4% [at 38 µM] (inactive)
same,"activity, negative = inhibition",[4],-18.2% [at 38 µM] (inactive)
same,Potency,[5],> 46 µM (inactive)
same,Potency,[6],> 46 µM (inactive)
same,Potency,[7],inactive
same,outcome,[8],inactive
same,outcome,[9],inactive
same,outcome,[10],inactive
same,Potency,[14],inactive
same,Potency,[16],inactive
same,outcome,[13],inactive
same,outcome,[15],inactive
same,Potency,[11],inactive
